Experimental findings from PubChem BioAssay (EPA / NIEHS) are described below.

Test [1] deals with human Thromboxane A2 Receptor (TXA2), TBXA2R (gene 6915) (UniProt P21731). The test is described as follows: NVS_GPCR_hTXA2: NovaScreen (NVS) G Protein-Coupled Receptor Assay for human Thromboxane A2 Receptor (TXA2) (AID 2283282).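 Further: actives reduce bound radioligand signal relative to DMSO baseline.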 Put shortly:
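Filter scintillation counting of bound radioligand, human platelet protein, 1 h exposure. Single-concentration duplicates (25 uM) first, concentration-response follow-up for actives. Binding loss scored against DMSO baseline.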

Test [2] addresses human Orphanin, Opioid Related Nociceptin Receptor 1 (ORL1), OPRL1 (gene 4987) (UniProt P41146). The test is described as follows: NVS_GPCR_hORL1: NovaScreen (NVS) G Protein-Coupled Receptor Assay for human Orphanin, Opioid Related Nociceptin Receptor 1 (ORL1) (AID 2283283). Put shortly:
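Filter-based radioligand displacement with receptor extracted from HEK293 cells, read 1 hour after dosing by scintillation counting. Duplicate single-point screen at 25 uM; qualifying chemicals then run in concentration-response to 50 uM, analysed relative to DMSO.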

The target of test [3] is human Opioid Receptor Mu (Opiate Mu), OPRM1 (gene 4988) (UniProt P35372). The test is described as follows: NVS_GPCR_hOpiate_mu: NovaScreen (NVS) G Protein-Coupled Receptor Assay for human Opioid Receptor Mu (Opiate Mu) (AID 2283290).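 Further: hits lower bound tracer signal versus DMSO meaning displacement of the ligand.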 The method in brief: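 CHO-derived receptor protein, cell-free; radioligand displacement, filtration + scintillation counting, read at 2.5 h. DMSO = negative control/baseline. Primary: 25 uM single conc, duplicate; secondary: concentration series.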
Chain of human Opioid Receptor Mu (Opiate Mu), OPRM1 (gene 4988) (P35372 whole entry, looked up): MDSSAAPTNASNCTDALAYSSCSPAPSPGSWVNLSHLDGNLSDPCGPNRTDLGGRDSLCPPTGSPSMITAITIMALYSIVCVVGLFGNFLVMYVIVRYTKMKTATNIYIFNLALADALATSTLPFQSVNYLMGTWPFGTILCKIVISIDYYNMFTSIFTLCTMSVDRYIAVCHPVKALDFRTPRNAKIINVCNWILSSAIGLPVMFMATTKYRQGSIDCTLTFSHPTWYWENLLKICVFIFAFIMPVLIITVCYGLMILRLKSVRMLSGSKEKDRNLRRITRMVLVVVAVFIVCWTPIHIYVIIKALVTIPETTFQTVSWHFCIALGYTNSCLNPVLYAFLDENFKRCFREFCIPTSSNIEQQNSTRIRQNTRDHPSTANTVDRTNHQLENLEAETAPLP

Test [4] deals with rat Neonicotinoid receptor (NNR), Chrna7 (gene 25302) (UniProt Q05941). The test is described as follows: NVS_LGIC_rNNR_BungSens: NovaScreen (NVS) Ligand-Gated Ion Channel Assay for rat Neonicotinoid receptor (NNR) (AID 2283315). The method in brief:
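Radioligand displacement binding on rat cortical membranes, 2.5 h incubation, filtration and scintillation counting. Loss of specific binding fitted relative to DMSO.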

Test [5] has as its target Muscarinic acetylcholine receptor M2 (Homo sapiens) (UniProt P08172). The test is described as follows: NVS_GPCR_hM2: NovaScreen (NVS) G Protein-Coupled Receptor Assay for human Muscarinic, M2 Receptor (AID 2283273). The method in brief: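 Cell-free radioligand binding using membranes from CHO cells expressing the receptor; filter-based scintillation counting after 1 hour of compound exposure. Loss of specific binding relative to DMSO baseline; primary screen at 25 uM in duplicate, actives then run in concentration series.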

In test [6] the target is Sodium channel protein type 1 subunit alpha (Rattus norvegicus) (UniProt P04774). Kind of test: NVS_IC_rNaCh_site2: NovaScreen (NVS) Ion Channel Assay for rat Sodium Channel, Site 2 (NaCh) (AID 2283322).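 Further: hit means loss of radioligand binding signal relative to DMSO so AC50 marks displacement.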 Put shortly:
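Membranes: rat forebrain. Format: competitive radioligand displacement, filter separation, scintillation readout, 1 h exposure. Primary screen in duplicate at 25 uM; actives retested in concentration series.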

Test [7] deals with mouse Cholecystokinin, CCK1 Receptor (CCKA), Cckar (gene 12425) (UniProt O08786). Kind of test: NVS_GPCR_mCCKAPeripheral: NovaScreen (NVS) G Protein-Coupled Receptor Assay for mouse Cholecystokinin, CCK1 Receptor (CCKA) (AID 2283285). The method in brief: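 Radioligand competitive displacement on mouse pancreatic membranes, 2 h incubation; filter-based scintillation counting, loss of signal versus DMSO. Single-concentration screen at 25 uM in duplicate, actives retested in concentration-response up to 50 uM.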

Test [8] addresses human Neonicotinoid receptor (NNR), CHRNA2 (gene 1135) (UniProt Q15822). Kind of test: NVS_LGIC_hNNR_NBungSens: NovaScreen (NVS) Ligand-Gated Ion Channel Assay for human Neonicotinoid receptor (NNR) (AID 2283313). Put shortly: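 Radioligand displacement on human neuroblastoma membranes, 2 h, filter-based scintillation counting. Primary screen in duplicate at 25 uM; chemicals passing threshold (e.g. 30% inhibition) run singleton concentration-response to 50 uM; loss of binding fitted versus DMSO.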

Test [9] addresses human Purinergic Receptor P2Y, P2RY1 (gene 5028) (UniProt P47900). The test is described as follows: NVS_GPCR_hPY2: NovaScreen (NVS) G Protein-Coupled Receptor Assay for human Purinergic Receptor P2Y (AID 2283281). The method in brief: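 Cell-free radioligand binding using U937-derived protein, 1 h after dosing, filter-based scintillation counting. Screened in duplicate at 25 uM; actives rerun as concentration-response up to 50 uM; loss of signal versus DMSO.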

The target in test [10] is human Neurokinin, NK2 Receptor, TACR2 (gene 6865) (UniProt P21452). The test is described as follows: NVS_GPCR_hNK2: NovaScreen (NVS) G Protein-Coupled Receptor Assay for human Neurokinin, NK2 Receptor (AID 2283278).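 Further: actives reduce bound radioligand signal relative to DMSO baseline.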 Put shortly:
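Filter-based scintillation counting measured radioligand bound to receptor extracted from CHO cells, 4 hours after compound addition. Chemicals screened first at 25 uM in duplicate, with actives retested in concentration series relative to DMSO.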

Test [11] concerns the target rat Adrenergic Receptor, Alpha 2 (Adra2), Non-selective Binding, Adra2a (gene 25083) (UniProt P22909). The test is described as follows: NVS_GPCR_rAdra2_NonSelective: NovaScreen (NVS) G Protein-Coupled Receptor Assay for rat Adrenergic Receptor, Alpha 2 (Adra2), Non-selective Binding (AID 2283299). Put shortly: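 Rat cortical membranes, radioligand competitive displacement read by filter-based scintillation counting 1.25 hours after dosing. Primary screen in duplicate at 25 uM; actives followed up in concentration series.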

In test [12] the test system is 5-hydroxytryptamine receptor 2C (pig). The test is described as follows: NVS_GPCR_p5HT2C: NovaScreen (NVS) G Protein-Coupled Receptor Assay for pig Serotonin, 5-Hydroxytryptamine Receptor 2C (5HT2C) (AID 2283288). The method in brief: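 Pig choroid plexus membranes; radioligand competitive binding, filter-based scintillation counting, read 1 h after dosing. Primary screen in duplicate at 25 uM; actives then run as concentration series; loss of signal versus DMSO baseline.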

Test [13] addresses rat Corticotropin Releasing Factor Receptor (CRF), Crhr1 (gene 58959) (UniProt P35353). The test is described as follows: NVS_GPCR_rCRF: NovaScreen (NVS) G Protein-Coupled Receptor Assay for rat Corticotropin Releasing Factor Receptor (CRF) (AID 2283300). Put shortly:
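Rat cortical membranes used as receptor source in a radioligand competitive displacement binding assay; scintillation read 2 h after dosing. Primary screen run in duplicate at 25 uM; loss of signal versus DMSO baseline indicates binding.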

For test [14], the target named is rat Glutamate, AMPA Site (AMPA), Gria1 (gene 50592) (UniProt P19490). The test is described as follows: NVS_LGIC_rAMPA: NovaScreen (NVS) Ligand-Gated Ion Channel Assay for rat Glutamate, AMPA Site (AMPA) (AID 2283324). Put shortly:
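Rat forebrain membranes; radioligand binding read 1 h after dosing by filtration and scintillation counting. Duplicate single-point screen at 25 uM, then concentration-response to 50 uM for threshold hits (e.g. 30% inhibition); loss of signal vs DMSO.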

The target in test [15] is Voltage-dependent N-type calcium channel subunit alpha-1B (Rattus norvegicus) (UniProt Q02294). The test is described as follows: NVS_IC_rCaChN: NovaScreen (NVS) Ion Channel Assay for rat Calcium Channel, Type N (CaChN) (AID 2283317).
Test [16] has as its target mouse Cholecystokinin, CCK2 Receptor (CCKB), Cckbr (gene 12426) (UniProt P56481). Kind of test: NVS_GPCR_mCKKBCentral: NovaScreen (NVS) G Protein-Coupled Receptor Assay for mouse Cholecystokinin, CCK2 Receptor (CCKB) (AID 2283293). The method in brief: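 Radioligand displacement binding on mouse forebrain membranes, 2 h exposure, filter-based scintillation counting. Primary screen in duplicate at 25 uM; actives (e.g. ≥30% inhibition) retested in concentration-response up to 50 uM; loss of binding signal relative to DMSO.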

Records with an inconclusive call do not appear. Some structures have more than one record in an assay (separate samples or runs), and their calls can disagree. The source made the active and inactive calls. How the source made its calls: active means hit-call score of the fitted dose curve at least 0.9, where 1 is the maximum; inconclusive means response in the unintended direction; inactive means score below 0.9.

Chain of human Neurokinin, NK2 Receptor, TACR2 (gene 6865) (P21452 whole entry, looked up): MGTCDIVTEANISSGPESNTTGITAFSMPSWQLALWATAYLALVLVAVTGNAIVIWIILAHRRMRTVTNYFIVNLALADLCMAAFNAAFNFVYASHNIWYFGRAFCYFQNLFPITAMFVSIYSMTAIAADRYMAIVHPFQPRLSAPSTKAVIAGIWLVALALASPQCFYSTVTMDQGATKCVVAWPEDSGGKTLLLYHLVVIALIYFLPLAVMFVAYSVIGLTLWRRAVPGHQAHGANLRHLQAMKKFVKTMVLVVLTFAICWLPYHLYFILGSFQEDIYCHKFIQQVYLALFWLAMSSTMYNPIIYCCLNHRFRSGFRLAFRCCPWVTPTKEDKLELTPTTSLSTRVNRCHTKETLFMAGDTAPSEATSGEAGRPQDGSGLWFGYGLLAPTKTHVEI
Chain of human Thromboxane A2 Receptor (TXA2), TBXA2R (gene 6915) (P21731 whole entry, looked up): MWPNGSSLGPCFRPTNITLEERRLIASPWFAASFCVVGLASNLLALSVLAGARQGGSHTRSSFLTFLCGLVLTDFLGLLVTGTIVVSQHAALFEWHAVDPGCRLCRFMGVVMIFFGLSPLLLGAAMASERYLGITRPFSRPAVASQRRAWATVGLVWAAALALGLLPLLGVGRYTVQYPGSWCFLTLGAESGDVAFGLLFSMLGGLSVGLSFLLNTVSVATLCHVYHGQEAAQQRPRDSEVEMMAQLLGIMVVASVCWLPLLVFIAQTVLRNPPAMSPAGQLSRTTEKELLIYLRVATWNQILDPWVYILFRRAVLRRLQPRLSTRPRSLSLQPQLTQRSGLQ
Chain of rat Neonicotinoid receptor (NNR), Chrna7 (gene 25302) (Q05941 whole entry, looked up): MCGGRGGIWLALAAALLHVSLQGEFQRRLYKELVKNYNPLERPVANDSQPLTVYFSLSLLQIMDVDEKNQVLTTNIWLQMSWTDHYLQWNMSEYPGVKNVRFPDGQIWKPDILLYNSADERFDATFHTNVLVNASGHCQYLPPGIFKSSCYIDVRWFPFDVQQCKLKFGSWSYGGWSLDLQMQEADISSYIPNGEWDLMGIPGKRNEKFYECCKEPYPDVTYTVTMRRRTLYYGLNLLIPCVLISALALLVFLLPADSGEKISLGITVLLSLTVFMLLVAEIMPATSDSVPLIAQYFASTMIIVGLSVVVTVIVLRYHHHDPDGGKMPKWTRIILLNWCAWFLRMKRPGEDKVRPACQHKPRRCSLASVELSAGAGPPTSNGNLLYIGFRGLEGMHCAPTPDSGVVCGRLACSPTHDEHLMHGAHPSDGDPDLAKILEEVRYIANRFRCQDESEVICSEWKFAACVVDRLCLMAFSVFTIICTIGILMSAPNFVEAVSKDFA
Chain of Muscarinic acetylcholine receptor M2 (Homo sapiens) (P08172 whole entry, looked up): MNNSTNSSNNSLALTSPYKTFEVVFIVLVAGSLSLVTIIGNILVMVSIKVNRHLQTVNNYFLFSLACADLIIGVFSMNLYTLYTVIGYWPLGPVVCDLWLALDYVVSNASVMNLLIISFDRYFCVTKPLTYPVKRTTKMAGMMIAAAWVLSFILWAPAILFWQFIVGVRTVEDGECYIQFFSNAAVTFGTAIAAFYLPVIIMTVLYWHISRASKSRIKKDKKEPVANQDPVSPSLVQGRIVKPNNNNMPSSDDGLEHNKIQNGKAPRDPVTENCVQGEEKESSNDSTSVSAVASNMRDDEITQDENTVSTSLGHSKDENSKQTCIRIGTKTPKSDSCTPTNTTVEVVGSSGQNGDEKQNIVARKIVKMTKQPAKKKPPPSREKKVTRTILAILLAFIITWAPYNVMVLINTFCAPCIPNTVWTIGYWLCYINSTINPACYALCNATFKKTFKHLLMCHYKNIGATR
Chain of rat Adrenergic Receptor, Alpha 2 (Adra2), Non-selective Binding, Adra2a (gene 25083) (P22909 whole entry, looked up): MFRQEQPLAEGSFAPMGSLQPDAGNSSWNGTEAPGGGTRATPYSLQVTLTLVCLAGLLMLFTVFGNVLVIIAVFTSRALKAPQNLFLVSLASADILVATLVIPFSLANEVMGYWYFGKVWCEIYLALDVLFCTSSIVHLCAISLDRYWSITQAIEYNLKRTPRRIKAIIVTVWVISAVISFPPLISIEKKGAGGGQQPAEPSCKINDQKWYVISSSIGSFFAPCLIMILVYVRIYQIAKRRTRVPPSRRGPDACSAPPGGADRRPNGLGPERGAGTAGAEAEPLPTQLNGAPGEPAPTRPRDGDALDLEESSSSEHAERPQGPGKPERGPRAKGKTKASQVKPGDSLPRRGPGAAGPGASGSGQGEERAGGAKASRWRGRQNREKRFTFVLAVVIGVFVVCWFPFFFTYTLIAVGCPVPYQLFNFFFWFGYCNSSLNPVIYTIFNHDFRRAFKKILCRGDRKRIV
Chain of human Orphanin, Opioid Related Nociceptin Receptor 1 (ORL1), OPRL1 (gene 4987) (P41146 whole entry, looked up): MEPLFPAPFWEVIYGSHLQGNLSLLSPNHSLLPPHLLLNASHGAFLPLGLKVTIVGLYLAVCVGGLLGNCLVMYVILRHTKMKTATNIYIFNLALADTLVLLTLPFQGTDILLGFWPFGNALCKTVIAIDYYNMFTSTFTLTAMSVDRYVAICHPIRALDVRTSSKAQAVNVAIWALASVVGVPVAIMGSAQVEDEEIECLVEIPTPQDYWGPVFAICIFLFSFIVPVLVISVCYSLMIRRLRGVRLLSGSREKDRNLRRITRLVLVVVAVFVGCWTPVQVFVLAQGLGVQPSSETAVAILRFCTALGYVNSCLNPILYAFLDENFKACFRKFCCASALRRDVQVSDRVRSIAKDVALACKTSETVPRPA
Chain of mouse Cholecystokinin, CCK2 Receptor (CCKB), Cckbr (gene 12426) (P56481 whole entry, looked up): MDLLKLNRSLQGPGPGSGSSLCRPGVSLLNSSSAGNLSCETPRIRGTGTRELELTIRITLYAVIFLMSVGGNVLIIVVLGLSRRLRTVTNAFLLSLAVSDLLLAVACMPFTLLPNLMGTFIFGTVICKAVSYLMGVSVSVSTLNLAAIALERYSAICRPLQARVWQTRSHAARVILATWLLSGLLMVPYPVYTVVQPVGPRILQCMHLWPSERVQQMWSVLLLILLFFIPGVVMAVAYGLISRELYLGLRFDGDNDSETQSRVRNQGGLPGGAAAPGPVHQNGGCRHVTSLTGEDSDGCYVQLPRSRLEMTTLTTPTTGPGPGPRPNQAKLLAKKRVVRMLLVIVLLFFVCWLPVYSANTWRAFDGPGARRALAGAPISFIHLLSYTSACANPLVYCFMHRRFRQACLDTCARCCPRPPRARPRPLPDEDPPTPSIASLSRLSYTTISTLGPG
Chain of rat Corticotropin Releasing Factor Receptor (CRF), Crhr1 (gene 58959) (P35353 whole entry, looked up): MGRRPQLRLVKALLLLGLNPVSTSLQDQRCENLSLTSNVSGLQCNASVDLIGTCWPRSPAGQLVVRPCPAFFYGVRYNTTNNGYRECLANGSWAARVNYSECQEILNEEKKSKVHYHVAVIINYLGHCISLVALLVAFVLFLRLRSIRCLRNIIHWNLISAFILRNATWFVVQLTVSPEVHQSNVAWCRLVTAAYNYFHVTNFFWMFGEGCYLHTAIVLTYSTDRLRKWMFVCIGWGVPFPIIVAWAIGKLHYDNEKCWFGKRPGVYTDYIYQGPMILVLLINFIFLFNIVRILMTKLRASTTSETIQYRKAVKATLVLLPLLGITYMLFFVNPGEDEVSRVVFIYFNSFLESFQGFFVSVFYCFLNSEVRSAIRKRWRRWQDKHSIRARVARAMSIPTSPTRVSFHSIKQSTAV
Chain of rat Glutamate, AMPA Site (AMPA), Gria1 (gene 50592) (P19490 whole entry, looked up): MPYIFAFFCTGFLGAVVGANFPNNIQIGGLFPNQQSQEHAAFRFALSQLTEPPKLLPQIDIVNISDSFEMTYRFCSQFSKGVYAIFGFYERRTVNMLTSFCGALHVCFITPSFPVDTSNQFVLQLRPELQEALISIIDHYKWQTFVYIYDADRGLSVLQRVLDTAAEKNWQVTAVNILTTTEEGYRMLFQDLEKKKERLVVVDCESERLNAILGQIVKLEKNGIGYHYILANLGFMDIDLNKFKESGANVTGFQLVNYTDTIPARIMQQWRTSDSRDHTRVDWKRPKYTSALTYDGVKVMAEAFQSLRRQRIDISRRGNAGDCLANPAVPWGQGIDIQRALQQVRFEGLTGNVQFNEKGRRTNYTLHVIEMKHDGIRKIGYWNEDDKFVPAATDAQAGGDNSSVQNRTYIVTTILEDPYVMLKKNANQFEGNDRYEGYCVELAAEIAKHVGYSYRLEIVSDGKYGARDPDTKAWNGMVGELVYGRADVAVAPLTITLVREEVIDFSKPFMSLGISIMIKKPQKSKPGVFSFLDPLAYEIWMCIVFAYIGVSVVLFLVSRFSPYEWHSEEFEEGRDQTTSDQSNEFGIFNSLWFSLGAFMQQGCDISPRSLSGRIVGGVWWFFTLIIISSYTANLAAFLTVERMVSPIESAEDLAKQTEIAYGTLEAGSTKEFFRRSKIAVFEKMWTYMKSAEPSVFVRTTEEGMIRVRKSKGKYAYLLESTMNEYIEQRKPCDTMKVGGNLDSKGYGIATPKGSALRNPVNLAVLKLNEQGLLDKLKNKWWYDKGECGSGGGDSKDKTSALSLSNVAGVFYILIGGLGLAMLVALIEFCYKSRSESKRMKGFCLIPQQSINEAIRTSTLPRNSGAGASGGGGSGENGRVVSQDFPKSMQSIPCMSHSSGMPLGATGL

As to `N#CCCC(Br)(C#N)CBr` (centres undefined), the AC50 in test [1] is 0.594 µM (active); in test [2], 4.83 µM (active); in [3] it was 20.6 µM (active).

As to `O=S(=O)(C(Cl)(Cl)Cl)C(Cl)(Cl)Cl`, the concentration at half-maximal activity (AC50) in [3] was 7.84 µM (active).

On to `O=C1C[C@@H]2OCC=C3CN4CC[C@]56c7ccccc7N1[C@H]5[C@H]2[C@H]3C[C@H]46`, for which the molecule was classed as inactive in test [4].

Consider `OCCN(CCO)CCO`, for which the result in test [5] was inactive.

In the case of `Oc1cccc(-c2ccccc2)c1`, in test [1], the result was inactive.

`CCOP(=S)(OCC)SCS(=O)(=O)C(C)(C)C`: the molecule was called inactive in [1] and in test [6].

`O=C(N[C@H]1CN2CCC1CC2)c1ccc2c(c1)OCCO2`: the molecule was called inactive in [1] and in [7]. In addition, the AC50 in test [8] was 12.1 µM (active).

For the molecule `CCCCCCCCCCCCN(C)C`, the AC50 in test [5] is 22.6 µM (active). Moreover, the call in test [6] was inactive.

In the case of `Cc1cc(Cl)ccc1OC(C)C(=O)O` (centres undefined), the call in [9] was inactive.

Consider `CCOC(=O)C(SP(=S)(OC)OC)c1ccccc1` (centres undefined), for which the outcome in [10] was inactive.

Consider `OC(Cc1ccccc1Cl)(Cn1cncn1)C1(Cl)CC1` (centres undefined), for which the AC50 in [6] was 6.73 µM (active).

With `CCC(C)(C#N)N=NC(C)(C#N)CC` (centres undefined), the molecule was called inactive in test [11].

Consider `Oc1cc(Cl)c(Cl)cc1Cl`, for which the AC50 in test [12] is 10.2 µM (active).

Regarding `CN(C)C(=S)S`, the AC50 was 4 µM (active) in [10], 25 µM (active) in [2] and 6.66 µM (active) in test [3]. The result in test [13] and in test [14] was inactive.

For `Brc1c(Br)c(Br)c(Oc2c(Br)c(Br)c(Br)c(Br)c2Br)c(Br)c1Br`, in test [6], the result was inactive.

Regarding `O=C(O)C1(c2ccc3c(c2)OC[C@H](Cc2ccc(-c4ccccc4)cc2)[C@H]3O)CCCC1`, the outcome in test [15] was inactive.

Regarding `Oc1c(Cl)cc(Cl)cc1Cl`, in test [16], the outcome was inactive.

With `C[N+](C)(C)Cc1ccccc1`, the AC50 in [11] was 31.5 µM (active). For the same molecule, in test [4], the AC50 was 25 µM (active) and the outcome was inactive.

For `OC(Cc1ccccc1Cl)(Cn1[nH]cnc1=S)C1(Cl)CC1` (centres undefined), in [10], the AC50 was 15.3 µM (active).

On to `c1ccc2sc(SNC3CCCCC3)nc2c1`, for which the AC50 in test [10] is 0.0784 µM (active); in test [1], 1.12 µM (active).

On to `CC(C)(COCC1CO1)COCC1CO1` (centres undefined), for which the AC50 in test [6] was 2.05 µM (active).
